37 compounds from PubChem BioAssay (Tox21) can be followed below.

Each structure is given as a SMILES string. Records with an inconclusive call do not appear. A call without a number means that no potency is given here. Calls of active or inactive are those of the source. Unless noted, calls follow the shape of the dose curve; as a rule, active = well fitted cell-killing curve with a large enough effect in the repeat runs (not every such curve was filed as active); inconclusive = weak or mixed curves, or effect the other way; inactive = no such curve, though single readings can be large or run the other way.
Also: nearly all actives have a fitted effect of over 40% in size.
Potency is read from the fitted curve at half-maximal effect.

Nuclear receptor subfamily 1 group I member 3 (Homo sapiens), sequence (Q14994 whole entry, looked up): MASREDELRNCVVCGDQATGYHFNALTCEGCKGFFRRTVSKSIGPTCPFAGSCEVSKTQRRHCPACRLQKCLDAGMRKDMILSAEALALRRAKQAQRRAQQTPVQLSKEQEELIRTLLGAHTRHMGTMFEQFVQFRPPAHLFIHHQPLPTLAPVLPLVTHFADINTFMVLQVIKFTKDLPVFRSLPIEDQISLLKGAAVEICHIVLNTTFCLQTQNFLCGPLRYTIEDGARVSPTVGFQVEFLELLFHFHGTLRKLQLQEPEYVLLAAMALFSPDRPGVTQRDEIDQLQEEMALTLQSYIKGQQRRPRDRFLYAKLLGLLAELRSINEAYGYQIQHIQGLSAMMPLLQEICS

In the first test the target is Nuclear receptor subfamily 1 group I member 3 (Homo sapiens) (UniProt Q14994). Briefly: qHTS assay to identify small molecule antagonists of the constitutive androstane receptor (CAR) signaling pathway (AID 1224838; active = well fitted inhibition curve with a large enough effect in the repeat runs;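 also: HepG2 cells stably expressing hCAR with CYP2B6 luciferase reporter stimulated by CITCO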). Particulars: HepG2-CYP2B6-hCAR luciferase, CITCO-stimulated, 24 h; series mostly up to 92.4 µM. Put shortly:
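Reporter luminescence was quantified after 24 h exposure of hCAR/CYP2B6-2.2kb double-stable HepG2 cells to compounds at 15 concentrations in the presence of 50 nM CITCO final.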
A general note: In qHTS, concentration-response curves come from the screen itself.
`CCOC(=O)c1ccc(NC(=O)CN2CCCCC2)cc1`: the Potency result was “inactive”.

Regarding `C[C@@H]1[C@H](O)[C@@H](C)/C=C/C=C\C=C\C=C\C=C\C=C\C=C\[C@H](O[C@@H]2O[C@H](C)[C@@H](O)[C@H](N)[C@@H]2O)C[C@@H]2O[C@](O)(C[C@@H](O)C[C@@H](O)[C@H](O)CC[C@@H](O)C[C@@H](O)CC(=O)O[C@H]1C)C[C@H](O)[C@H]2C(=O)O` (stereo in doubt), the Potency result is “inactive”.

In the case of `COc1cc(OC)c2ccc(=O)oc2c1`, the Potency entry was “inactive”.

On to `CO[C@@H]1[C@@H](OC)[C@H](C)[C@@](O)(CC(=O)O)O[C@H]1[C@H](C)[C@H]1O[C@@]2(CC[C@@](C)([C@H]3CC[C@@](C)([C@@H]4O[C@@H]([C@H]5O[C@](C)(O)[C@H](C)C[C@@H]5C)C[C@@H]4OC4C[C@H](OC)[C@@H](OC)[C@H](C)O4)O3)O2)C[C@H](O)[C@H]1C` (stereo partly specified), for which the Potency was 9.44 µM (active).

Consider `CC(C)COC(=O)c1ccc(O)cc1`, for which the Potency entry is “inactive”.

Take `COc1ccc(C2C(=O)c3ccccc3C2=O)cc1`: the Potency entry was “inactive”.

In the case of `O=C(O)CCS`, the Potency entry is “inactive”.

Test system in a further test: not listed separately
Put plainly: qHTS assay to identify small molecule antagonists of the estrogen related receptor signaling pathway with the pleiotropic PPARgamma coactivator (PGC) from Tox21 10K library - cell viability counter screen (AID 1224840). The conditions noted are these: PGC/ERR reporter cells viability, CellTiter-Fluor, 17.5 h; series mostly up to 92.4 µM. The procedure, abridged: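 Here the PGC/ERR cells serve as a cytotoxicity control: they are exposed to compounds for 17.5 hours at 37 C, and live-cell signal is quantified using CellTiter-Fluor fluorescence.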
As to `C[C@@H]1[C@H](O)[C@@H](C)/C=C/C=C\C=C\C=C\C=C\C=C\C=C\[C@H](O[C@@H]2O[C@H](C)[C@@H](O)[C@H](N)[C@@H]2O)C[C@@H]2O[C@](O)(C[C@@H](O)C[C@@H](O)[C@H](O)CC[C@@H](O)C[C@@H](O)CC(=O)O[C@H]1C)C[C@H](O)[C@H]2C(=O)O` (stereo in doubt), the Potency entry is “inactive”.

With `CCOc1ncc(F)c(=O)[nH]1`, the Potency result was “inactive”.

In the case of `CC1CCC(C(C)CS)CC1S` (stereo unspecified), the Potency entry is “inactive”.

As for `O=CNNC=O`, the Potency result is “inactive”.

Consider `CC[C@H]1OC(=O)[C@H](C)[C@@H](O[C@H]2C[C@@](C)(OC)[C@@H](O)[C@H](C)O2)[C@H](C)[C@@H](O[C@@H]2O[C@H](C)C[C@H](N(C)C)[C@H]2O)[C@](C)(O)C[C@@H](C)/C(=N\OCOCCOC)[C@H](C)[C@@H](O)[C@]1(C)O`, for which the Potency result was “inactive”.

For the compound `O=C(/C=C/c1ccc([N+](=O)[O-])cc1)c1ccccc1`, the Potency is 54.6 µM (active).

On to `Nc1nc(-c2ccc([N+](=O)[O-])cc2)cs1`, for which the Potency result was “inactive”.

In the case of `Cc1oc(=O)oc1COC(=O)[C@@H]1N2C(=O)[C@@H](NC(=O)[C@H](N)c3ccccc3)[C@H]2SC1(C)C`, the Potency entry was “inactive”.

Take `CC(C)(C)S`: the Potency entry was “inactive”.

On to `C1=CCC2CC=CC2C1` (stereo unspecified), for which the Potency entry was “inactive”.

With `COc1cc(OC)c2ccc(=O)oc2c1`, the Potency entry was “inactive”.

In the case of `CC(C)C1CCC(C(=O)N[C@H](Cc2ccccc2)C(=O)O)CC1` (stereo partly specified), the Potency entry is “inactive”.

As to `CCCCCCOC(=O)CCCCC`, the Potency entry is “inactive”.

For the compound `C[C@@H]1C[C@H]2[C@@H]3CCC4=CC(=O)C=C[C@]4(C)[C@@]3(F)[C@@H](O)C[C@]2(C)[C@@]1(O)C(=O)COP(=O)(O)O`, the Potency result is “inactive”.

In the case of `CO[C@@H]1[C@@H](OC)[C@H](C)[C@@](O)(CC(=O)O)O[C@H]1[C@H](C)[C@H]1O[C@@]2(CC[C@@](C)([C@H]3CC[C@@](C)([C@@H]4O[C@@H]([C@H]5O[C@](C)(O)[C@H](C)C[C@@H]5C)C[C@@H]4OC4C[C@H](OC)[C@@H](OC)[C@H](C)O4)O3)O2)C[C@H](O)[C@H]1C` (stereo partly specified), the Potency is 0.75 µM (active).

In the case of `CCCCCCCCCCCCCCCC(=O)OCC`, the Potency result was “inactive”.

Take `CC(C)COC(=O)c1ccc(O)cc1`: the Potency entry is “inactive”.

Consider `COc1ccc(C(=O)NCc2ccc(OCCN(C)C)cc2)cc1OC`, for which the Potency entry was “inactive”.

For `CC(=O)NNC(C)=O`, the Potency result is “inactive”.

Consider `CCC(CO)(CO)CO`, for which the Potency entry was “inactive”.

Turning to `COc1ccc(-n2nc(C(F)F)cc2-c2ccc(S(C)=O)cc2)cc1` (stereo unspecified), the Potency entry is “inactive”.

As to `C=CC(=O)NC(C)C`, the Potency result is “inactive”.

With `CC(=O)OCCC(C)CC(C)(C)C` (stereo unspecified), the Potency entry was “inactive”.

As to `CCCCOC(=O)CCCCC(=O)OCCCC`, the Potency entry is “inactive”.

As to `CCCCC(CC)COS(=O)(=O)O` (stereo unspecified), the Potency result is “inactive”.

On to `COC(C)(C)OC`, for which the Potency result was “inactive”.

As to `Cc1ccc(S(=O)(=O)NC(=O)NC2CCCCC2)cc1`, the Potency entry is “inactive”.

As to `CC1=CC[C@@]23C[C@@H]1C(C)(C)[C@@H]2CC[C@H]3C`, the Potency result is “inactive”.

For `CCCCCCC(O)CCOC(C)=O` (stereo unspecified), the Potency entry is “inactive”.

Take `CC(=O)C(=O)CC(C)C`: the Potency result is “inactive”.

For the compound `CC(=O)c1ccc[nH]1`, the Potency result is “inactive”.

As to `CC(C)(O)CCc1ccccc1`, the Potency entry is “inactive”.

On to `COc1ccc(C)cc1`, for which the Potency result was “inactive”.

`CCN(CC)C(=O)N1CCN(C)CC1`: the Potency result is “inactive”.
